Pin1 inhibitor – inhibitors of human Pin1; Q13526; Pin1 FP peptide displacement, HiFluor488, 10 min; Potency, µM (highest dose often 115 µM), hits mostly inhibitors; 390,000 tested, 0.009% active; AID 504891; active = well fitted inhibition curve with a large enough effect in the polarisation, with a control signal flat, not every such curve was filed as active; inconclusive = small, poorly fitted or top-dose-only effect, or effect the other way, or a change in a side signal; inactive = no such curve, though single readings can be large or run the other way; the % refers to the polarisation
Target sequence (Q13526 whole entry, looked up): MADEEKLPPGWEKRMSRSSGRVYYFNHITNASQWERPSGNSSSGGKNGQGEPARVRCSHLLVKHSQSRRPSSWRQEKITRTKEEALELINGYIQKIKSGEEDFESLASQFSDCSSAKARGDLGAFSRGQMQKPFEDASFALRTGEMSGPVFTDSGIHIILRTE
Tb PFK inh – inhibitors of T. brucei phosphofructokinase. 330,000 tested, 0.17% active. O15648. T. brucei PFK, ADP-Glo luminescence. Potency, µM (highest dose often 57.5 µM), usual class: inhibitors; also: nearly all actives have a fitted effect of over 60% in size
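Compounds were pin-transferred as a titration series up to 57 uM into substrate buffer (0.5 mM F6P, 0.1 mM ATP, pH 8.0), then 1.25 nM PFK was added and reactions ran 45 min before ADP-Glo detection.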
PLK1 PBD block – PLK1 (human) polo-box domain binding inhibition; P53350; Plk1 PBD binding of FITC phosphopeptide, fluorescence polarization; Potency, µM, most hits filed as inhibitors; 360,000 tested, 2.8% active; AID 720504; also: series mostly up to about 57 µM; nearly all actives have a fitted effect of over 65% in size
TDP1 inh – blocks human tyrosyl-DNA phosphodiesterase 1 | Q9NUW8 | recombinant TDP1, AlphaScreen DNA substrate cleavage | Potency, µM (top dose mostly 130 µM), usual class: inhibitors | 350,000 tested, 0.28% active; also: nearly all actives have a fitted effect of over 40% in size
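Recombinant E. coli-expressed Tdp1 (1 nM) preincubated with compound 15 min at RT, then 5'-biotin/3'-phosphotyrosine-FITC DNA substrate (15 nM) added for 5 min. AlphaScreen beads (10 ug/ml) added, 10 min RT; tyrosine-FITC cleavage read as signal loss.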
VDR inhibitor – vitamin D3 receptor (human) inhibition. VDR-SRC2-3 peptide fluorescence polarization, 2 h. P11473. Potency, µM, most hits filed as inhibitors. 400,000 tested, 0.93% active
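Measured by FP: displacement of SRC2-3 coactivator peptide from VDR by library compounds, following a two-hour ambient incubation.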
S-ASM inh – blocks human secretory acid sphingomyelinase | P17405 | placental ASM, HMU-PC fluorogenic substrate, 60 min | Potency, µM (top dose mostly 57.5 µM), usual class: inhibitors | 340,000 tested, 0.006% active | AID 504937
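Fluorescence read-out (Ex 386 nm, Em 447 nm) after stopping the reaction at pH 10. Enzyme: ASM from human placenta; substrate HMU-PC0, 9 uM final; 60 min, 37 °C. Compound preincubation 10 min, ambient temperature.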
Of the large screens only hits and unclear results are named; the others gave an inactive call; ! = not confirmed by another sample. Most compounds without a hit are left out; they make up all but 3.1% or so of the library. Unless noted, calls follow the shape of the dose curve; as a rule, active = well fitted curve in the direction sought with a large enough effect; inconclusive = small, poorly fitted or top-dose-only effect, or another doubt; inactive = no such curve, though single readings can be large; an effect the other way counts as inactive or inconclusive.

CC1CCCC(C)N1S(=O)(=O)c1ccc(Cl)cc1 (stereo unspecified)	none
Cc1ccc(Cn2c(S(=O)(=O)O)nc3ccccc32)cc1	PLK1 PBD block 23.8µM, VDR inhibitor inconclusive
CCCc1nnc(NC(=O)CCCN2C(=O)c3ccccc3C2=O)s1	PLK1 PBD block 27µM
CC(=O)C(Cl)C(=O)Nc1ccccc1 (stereo unspecified)	PLK1 PBD block 2.7µM, VDR inhibitor 14µM
Cc1ccc2nc(N3C(=O)C(O)=C(C(=O)c4ccco4)C3c3ccc(C)o3)sc2c1 (stereo unspecified)	Pin1 inhibitor inconclusive, PLK1 PBD block 13µM
Cc1ccccc1NC(=O)CN1C(=O)S/C(=C\c2cccn2-c2cccc(C(=O)O)c2)C1=O	PLK1 PBD block inconclusive, TDP1 inh 50µM (no result: Pin1 inhibitor)
C=CCNc1nnc(SC2CC(=O)N(c3ccc(OC)cc3)C2=O)s1 (stereo unspecified)	PLK1 PBD block 26.7µM
C[C@H]1Cc2c(-c3ccccc3)nc3c(c2CO1)CN(S(=O)(=O)c1ccc(C#N)cc1)CC3	none (no result: Pin1 inhibitor, Tb PFK inh, PLK1 PBD block, VDR inhibitor, S-ASM inh)
CC1=CC(=O)C(C(C)C)=C/C1=N/OC(=O)c1cccc([N+](=O)[O-])c1	PLK1 PBD block 3.8µM
Cc1ccc2nc(-c3cccc(-c4nc5ccc(C)cc5o4)n3)oc2c1	VDR inhibitor 50µM (no result: Tb PFK inh, PLK1 PBD block, S-ASM inh)
CNc1ccc(S(=O)(=O)NCC(=O)NCCCc2ccccc2)cc1[N+](=O)[O-]	Tb PFK inh inconclusive, PLK1 PBD block 6µM, VDR inhibitor inconclusive
CC(C)(C)n1nnnc1C(c1cccnc1)N1CCN(C2CCCCC2)CC1 (stereo unspecified)	none
CC(c1ccco1)N(C)c1ncnc2ccc(-c3ccc4c(c3)OCO4)cc12 (stereo unspecified)	none (no result: Tb PFK inh, PLK1 PBD block, VDR inhibitor, S-ASM inh)
CS(=O)(=O)N1CCC(C(=O)N2CCN(c3ccccc3F)CC2)CC1	PLK1 PBD block 19µM, VDR inhibitor inconclusive
CCCC1=NN2C(=N)/C(=C\c3ccc(SCc4ccco4)o3)C(=O)N=C2S1	Pin1 inhibitor inconclusive, Tb PFK inh inconclusive, PLK1 PBD block 24µM (no result: TDP1 inh)
COc1cccc(NC(=S)/C(=C(\[O-])c2ccc([N+](=O)[O-])cc2)[n+]2ccccc2)c1	PLK1 PBD block 7.52µM, VDR inhibitor inconclusive
CSc1ccc(/C=N/Nc2cccc(C(=O)O)c2)cc1	Pin1 inhibitor 19µM, PLK1 PBD block 12µM, TDP1 inh 1.1µM
NC(=S)NNC(N)=S	none (no result: Pin1 inhibitor, Tb PFK inh, PLK1 PBD block, VDR inhibitor, S-ASM inh)
Cc1ccccc1-n1nc(CO)c(C(=O)NCC(c2ccccc2)c2ccccc2)n1	none (no result: Tb PFK inh, PLK1 PBD block, S-ASM inh)
CCOC(=O)Cc1cc(-c2ccccc2)nc2ccc3ccccc3c12	none (no result: TDP1 inh)
COc1ccc(CCNC(=O)CNC(=O)N2CC(=O)Nc3ccccc32)cc1	none (no result: Pin1 inhibitor, Tb PFK inh, TDP1 inh, VDR inhibitor, S-ASM inh)
Cc1ccccc1-c1nc(Nc2ccncc2)c2ccccc2n1	none (no result: Pin1 inhibitor, Tb PFK inh, PLK1 PBD block, TDP1 inh, S-ASM inh)
COc1ccc(CCNC(=O)CCNC(=O)N2CC(=O)Nc3ccccc32)cc1	PLK1 PBD block 21µM
O=C(O)CCn1nnc(-c2ccccc2)n1	PLK1 PBD block 21µM
Cc1cccc(NC(=O)CN2C(=O)S/C(=C\c3cccn3-c3cccc(C(=O)O)c3)C2=O)c1	PLK1 PBD block inconclusive (no result: Pin1 inhibitor, TDP1 inh)
CC(C)(C)Cc1nnc(NS(=O)(=O)c2ccc(F)cc2)s1	PLK1 PBD block inconclusive
COc1ccc(CN2CCCN(S(=O)(=O)c3ccc(Br)cc3)CC2)cc1	PLK1 PBD block 27µM (no result: TDP1 inh)
Cc1nc(-c2ccc(F)cc2)sc1CCNC(=O)c1ccccc1C(F)(F)F	none (no result: Tb PFK inh, PLK1 PBD block, S-ASM inh)
O=C(CC1C[C@H](C(=O)N2CCOCC2)[C@@]2(CCC3CCCC3)c3[nH]c4ccccc4c3CCN2C1=O)NCCc1ccccn1 (stereo partly specified)	none
CC#N	none (no result: Pin1 inhibitor, Tb PFK inh, PLK1 PBD block, VDR inhibitor, S-ASM inh)
CCc1ccccc1Nc1nn2c(=O)c3ccc(C(=O)NC4CCC(C)CC4)cc3nc2s1 (stereo unspecified)	none (no result: Tb PFK inh, PLK1 PBD block, S-ASM inh)
Cc1ccccc1-c1nc(CN2CCC(C(=O)NCc3ccc(F)cc3)CC2)c(C)o1	none (no result: Tb PFK inh, PLK1 PBD block, S-ASM inh)
Cn1cnc(S(=O)(=O)N2CCC(C(=O)Nc3ccc(Cl)c(C(F)(F)F)c3)CC2)c1	none (no result: Tb PFK inh, PLK1 PBD block, S-ASM inh)
CCn1nc(NS(=O)(=O)c2ccccc2)c2cc3ccccc3nc21	PLK1 PBD block 27µM, VDR inhibitor inconclusive
O=c1cc(-c2ccccc2)[nH]c2cc(Cl)ccc12	VDR inhibitor 79µM!
